Among the data in PubChem BioAssay AID1788 (Vanderbilt High Throughput Screening Facility, 2009) are inhibition values, retold here.

As usually defined, the inhibition is the drop in the measured response relative to a control, in per cent.

The test system of this assay is Purinergic P2X (rabbit). The assay can be described thus: PubChem AID 1788. The note with it: MDS Pharma lead profiling panel, radioligand binding, at 10 µM, active compounds read high.

A number with no mark means an inactive call. How the calls were made is not given here.

For the compound `CCOC(=O)N1CCC(NCCNC(=O)c2ccccc2C)CC1`, the inhibition is 2%.
